Assay results reported in PubChem BioAssay AID1159580 (chemical genetic matrix, 2015).
“And” between values parts separate entries of the source, which are not always exact repeats. Equal values may be shown once. About 2,000 (36%) of roughly 5,500 compounds were called active. Not shown: some 18% with an inconclusive outcome. The list shows a part of the results. A number with no mark means an inactive call. Cut-off read from the data, not from the text of the source: active = normalized growth mostly below about 0.91 (no sharp cut-off); inconclusive = no clear call, values can overlap the other calls; inactive = mostly above about 0.92.

Assay: chemical genetic growth profiling, strain panel (AID 1159580);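 note: tested at 20 µM; growth read once vehicle control cultures reached saturation at 30 °C; 1 = growth at the plate median or of vehicle wells; lower values mean less growth of the strain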
Conditions: S. cerevisiae deletion strains, growth OD

SMILES: Oc1cc(O)c2c(c1)O[C@H](c1cc(O)c(O)c(O)c1)[C@H](O)C2
- normalized growth (locus YAL021C, strain ccr4, hits give low values): 0.992
- normalized growth (locus YAL026C, strain drs2, hits give low values): 1.02
- normalized growth (locus YAL030W, strain snc1, hits give low values): 1.01
- normalized growth (locus YBL061C, strain skt5, hits give low values): 1.02
- normalized growth (locus YBR009C, strain hhf1, hits give low values): 1.02
- normalized growth (locus YBR021W, strain FUR4, hits give low values): 1.03
- normalized growth (locus YBR023C, strain chs3, hits give low values): 1.02
- normalized growth (locus YBR171W, strain sec66, hits give low values): 1.03
- normalized growth (locus YBR229C, strain ROT2, hits give low values): 0.996
- normalized growth (locus YBR231C, strain swc5, hits give low values): 1
- normalized growth (locus YBR279W, strain paf1, hits give low values): 1.01
- normalized growth (locus YCL011C, strain gbp2, hits give low values): 1.02
- normalized growth (locus YCL016C, strain dcc1, hits give low values): 1.02
- normalized growth (locus YCL029C, strain bik1, hits give low values): 0.986
- normalized growth (locus YCL061C, strain MRC1, hits give low values): 1.02
- normalized growth (locus YCL069W, strain vba3, hits give low values): 1.02
- normalized growth (locus YCR088W, strain abp1, hits give low values): 1.02
- normalized growth (locus YDL005C, strain med2, hits give low values): 1.03
- normalized growth (locus YDL035C, strain GPR1, hits give low values): 1.03
- normalized growth (locus YDL040C, strain nat1, hits give low values): 1.01
- normalized growth (locus YDL074C, strain BRE1, hits give low values): 0.981
- normalized growth (locus YDL101C, strain DUN1, hits give low values): 0.985
- normalized growth (locus YDL185W, strain tfp1, hits give low values): 0.983
- normalized growth (locus YDL192W, strain arf1, hits give low values): 0.982
- normalized growth (locus YDR001C, strain nth1, hits give low values): 1.02
- normalized growth (locus YDR069C, strain doa4, hits give low values): 0.993
- normalized growth (locus YDR101C, strain arx1, hits give low values): 0.985
- normalized growth (locus YDR137W, strain rgp1, hits give low values): 1.06
- normalized growth (locus YDR150W, strain NUM1, hits give low values): 0.995
- normalized growth (locus YDR159W, strain sac3, hits give low values): 1.18 [resistant] (active)
- normalized growth (locus YDR162C, strain NBP2, hits give low values): 1.02
- normalized growth (locus YDR195W, strain ref2): 1.05
- normalized growth (locus YDR297W, strain sur2, hits give low values): 1.02
- normalized growth (locus YDR318W, strain mcm21, hits give low values): 0.999
- normalized growth (locus YDR334W, strain swr1, hits give low values): 1.02
- normalized growth (locus YDR335W, strain msn5, hits give low values): 1.01
- normalized growth (locus YDR388W, hits give low values): 0.988
- normalized growth (locus YDR392W, strain spt3, hits give low values): 1.02
- normalized growth (locus YDR502C, strain sam2, hits give low values): 1.02
- normalized growth (locus YEL003W, strain gim4, hits give low values): 1.02
- normalized growth (locus YEL037C, strain rad23, hits give low values): 1.01
- normalized growth (locus YEL061C, strain CIN8 (second series), hits give low values): 1.03
- normalized growth (locus YEL061C, strain CIN8, hits give low values): 0.999
- normalized growth (locus YER015W, strain faa2, hits give low values): 0.999
- normalized growth (locus YER016W, strain bim1, hits give low values): 1.02
- normalized growth (locus YER110C, hits give low values): 0.984
- normalized growth (locus YER111C, strain swi4, hits give low values): 1.01
- normalized growth (locus YER155C, strain BEM2 (second series), hits give low values): 1.01
- normalized growth (locus YER155C, strain BEM2, hits give low values): 1.01
- normalized growth (locus YER167W, strain BCK2, hits give low values): 1.02
- normalized growth (locus YFR010W, strain ubp6, hits give low values): 1.02
- normalized growth (locus YGL078C, strain dbp3, hits give low values): 0.993
- normalized growth (locus YGL086W, strain mad1, hits give low values): 0.993
- normalized growth (locus YGL167C, strain pmr1, hits give low values): 1.01
- normalized growth (locus YGL173C, strain kem1, hits give low values): 1.02
- normalized growth (locus YGL227W, strain vid30, hits give low values): 1.02
- normalized growth (locus YGL240W, strain doc1, hits give low values): 1.03
- normalized growth (locus YGL248W, strain PDE1, hits give low values): 0.991
- normalized growth (locus YGL253W, strain hxk2, hits give low values): 1.03
- normalized growth (locus YGR135W, strain pre9, hits give low values): 0.99
- normalized growth (locus YGR252W, strain gcn5, hits give low values): 1.02
- normalized growth (locus YHR013C, strain ard1, hits give low values): 1.03
- normalized growth (locus YHR027C, strain rpn1, hits give low values): 1.02
- normalized growth (locus YHR030C, strain SLT2, hits give low values): 0.992 and 0.996
- normalized growth (locus YHR079C, strain IRE1 (second series), hits give low values): 1.01
- normalized growth (locus YHR079C, strain IRE1, hits give low values): 1.01
- normalized growth (locus YHR094C, strain hxt1, hits give low values): 0.983
- normalized growth (locus YHR129C, strain ARP1, hits give low values): 0.997
- normalized growth (locus YHR142W, strain chs7, hits give low values): 1.04
- normalized growth (locus YHR200W, strain rpn10, hits give low values): 0.994
- normalized growth (locus YIL066C, strain RNR3, hits give low values): 1.01
- normalized growth (locus YIL073C, strain SPO22, hits give low values): 1.01
- normalized growth (locus YIL125W, strain kgd1, hits give low values): 0.997
- normalized growth (locus YIR030C, strain dcg1, hits give low values): 1
- normalized growth (locus YJL092W, strain hpr5, hits give low values): 1.02
- normalized growth (locus YJL095W, strain BCK1 (second series), hits give low values): 1.02
- normalized growth (locus YJL095W, strain BCK1, hits give low values): 0.947 and 1.01
- normalized growth (locus YJL115W, strain asf1, hits give low values): 1.03
- normalized growth (locus YJL129C, strain trk1, hits give low values): 1.08
- normalized growth (locus YJL134W, strain LCB3, hits give low values): 0.992
- normalized growth (locus YJL154C, strain vps35, hits give low values): 1.02
- normalized growth (locus YJL164C, strain tpk1, hits give low values): 1.01
- normalized growth (locus YJL166W, strain qcr8, hits give low values): 1.02
- normalized growth (locus YJL168C, strain set2, hits give low values): 1
- normalized growth (locus YJL187C, strain SWE1 (second series), hits give low values): 0.952
- normalized growth (locus YJL187C, strain SWE1, hits give low values): 1.02
